In the library only some 21% were active in any assay of this set; here they are far more common.
Cycloheximide cs = counter-screen for Shiga toxin inhibitors: cycloheximide protein synthesis inhibition; max response, %; AID 2314; hit rate 12% among 300,000; cell reporter, cycloheximide protein synthesis inhibition counterscreen; in the data active = max response mostly above about 13%, no sharp cut-off; inactive = mostly below about 14%; note: read at 38.3 µM for the half of the compounds with a filed dose; 0% is about no effect
NS1 inh = inhibitors of influenza NS1 protein function; Potency, µM (top dose mostly 46.1 µM), for the others: at the top dose activity, positive = more growth; hit rate 0.4% among 270,000; calls by dose curve; note: potency is the fitted concentration of half-maximal effect; actives are rising curves; nearly all actives have a fitted effect of over 50% in size
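S. cerevisiae expressing influenza A NS1, grown in glucose, washed, then diluted 1:100 into pH 6.0 -URA galactose medium with 23 nl compound. Growth recovery read as OD600; NS1-free strain serves as control.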
Sm TGR inh = inhibitors of Schistosoma mansoni thioredoxin glutathione reductase; purified TGR, DTNB reduction, TNB absorbance 405 nm; Potency, µM (doses to about 114 µM), without a hit: top-dose activity change, negative = inhibition, most hits filed as inhibitors; hit rate 3% among 360,000; AID 485364; note: potency is the fitted concentration of half-maximal effect; % is set by controls: 0 for no effect and ±100 for the full control effect; nearly all actives have a fitted effect of over 60% in size
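Kinetic colorimetric format: TGR-catalysed, NADPH-driven DTNB reduction monitored via TNB absorbance. Enzyme dispensed at 20 nM; compound exposure 15 min at room temperature before reaction start.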
Pf growth 48h = inhibits P. falciparum growth in the first generation, 48 h; Potency, µM (titrated, usually from 28.7 µM), for inactives: at the top dose activity change, negative = inhibition, actives largely listed as inhibitors; P. falciparum luciferase growth in erythrocytes, 48 h; hit rate 5.9% among 310,000; note: potency is the fitted concentration of half-maximal effect; % is set by controls: 0 for no effect and ±100 for the full control effect
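Compounds are pin-transferred into medium, infected erythrocytes (2% hematocrit, 0.1% parasitemia final) are added, and plates sit one parasite generation at 37 C in 5% CO2. Detection reagent is then added and luminescence measured.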
Shiga inhibitor = inhibitors of Shiga toxin in Vero cells; Vero cells, Shiga toxin protein synthesis inhibition reporter; inhibition, % at 38.7 µM; hit rate 9.2% among 290,000; in the data active = inhibition mostly above about 28%, no sharp cut-off; inactive = mostly below about 43%; note: 0% is about no effect
Pf growth 96h = P. falciparum growth inhibition at 96 hour, primary screen for plastid delayed-death inhibitors | hit rate 6.9% among 320,000 | P. falciparum luciferase reporter growth, 96 h | Potency, µM (titrated, usually from 28.7 µM), inactives show at the top dose activity change, negative = inhibition, actives largely listed as inhibitors; note: potency is the fitted concentration of half-maximal effect; % is set by controls: 0 for no effect and ±100 for the full control effect
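P. falciparum expressing integrated firefly luciferase grown in erythrocytes (2% hematocrit, 0.05% parasitemia final) with compounds for 96 hours at 37 C, 5% CO2. Growth inhibition read as loss of luminescence after adding luciferase detection reagent.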
Active calls of the source: *; [ ] = another dose, or the depositor's remark. Unless noted, calls come from the whole dose curve; as a rule, active = well fitted curve in the direction sought with a large enough effect; inconclusive = small, poorly fitted or top-dose-only effect, or another doubt; inactive = no such curve, though single readings can be large; an effect the other way counts as inactive or inconclusive.

Results for Cc1ccc(CNC(=O)C(=O)NCCC2CCCCN2S(=O)(=O)c2cccs2)cc1 (stereo unspecified) ?
Sm TGR inh: -17%; Pf growth 48h: inconclusive; Pf growth 96h: inconclusive

What do the screens show for `COc1ccc(CCNC(=O)COC(=O)C2CC2C)cc1OC` (stereo unspecified)?
Sm TGR inh: -14%; Pf growth 48h: 4%; Pf growth 96h: 17%

What do the screens show for `CCOc1ccccc1N1CC(C(=O)Nc2ccccc2N2CCOCC2)CC1=O` (stereo unspecified)?
Cycloheximide cs: 38*; NS1 inh: 5%; Sm TGR inh: 2%; Pf growth 48h: inconclusive; Shiga inhibitor: 17; Pf growth 96h: inconclusive

What do the screens show for `C=C1CCN([C@H](C(=O)NCc2ccc(OC)cc2)C(C)C)S(=O)(=O)c2ccccc21`?
Cycloheximide cs: 3; NS1 inh: 10%; Sm TGR inh: 8%; Pf growth 48h: inconclusive; Shiga inhibitor: -3; Pf growth 96h: inconclusive

Results for Cc1c(Cl)c([N+](=O)[O-])nn1CC(=O)N1CCN(C23CC4CC(CC(C4)C2)C3)CC1 ?
Cycloheximide cs: 0; NS1 inh: 0%; Sm TGR inh: -14%; Pf growth 48h: 12µM*; Shiga inhibitor: -10; Pf growth 96h: 2%

What do the screens show for `Cn1c(SCC(=O)NCc2cccs2)nnc1-c1ccc(S(=O)(=O)N2CCCC2)cc1`?
Cycloheximide cs: -5; NS1 inh: 0%; Sm TGR inh: 8%; Pf growth 48h: inconclusive; Shiga inhibitor: 9; Pf growth 96h: 8.3µM*

Results for CCC(=O)N1CCc2cc(Br)cc(S(=O)(=O)C3(C(=O)OC)CC3)c21 ?
Cycloheximide cs: -3; NS1 inh: -42%; Sm TGR inh: 1%; Pf growth 48h: 4.1µM*; Shiga inhibitor: -8; Pf growth 96h: inconclusive

Results for CCCC(=O)Nc1cccc(-c2cn3c(C)csc3n2)c1 ?
Sm TGR inh: -1%

What do the screens show for `Cc1cc(-c2nnc(-c3cccc(Cl)c3)o2)no1`?
Cycloheximide cs: 37*; NS1 inh: 0%; Sm TGR inh: 10%; Pf growth 48h: 112%; Shiga inhibitor: 93*; Pf growth 96h: 222%

How did CC1CCCN(C(=O)C2CCN(S(=O)(=O)c3cccs3)CC2)C1 (stereo unspecified) do in these assays?
Sm TGR inh: -6%; Pf growth 48h: inconclusive; Pf growth 96h: 4%

Results for CCOC(=O)c1ccc(Oc2nc(NC)nc(SC)n2)cc1 ?
Cycloheximide cs: -8; NS1 inh: -7%; Sm TGR inh: -18%; Pf growth 48h: 3.7µM*; Shiga inhibitor: -20

What do the screens show for `CCCCC/C(C=O)=C/c1ccccc1`?
Pf growth 48h: -2%; Pf growth 96h: 0%

Results for O=C(CSCc1ccccc1)N1CCN(c2ccccc2)CC1 ?
Cycloheximide cs: 47*; NS1 inh: -10%; Sm TGR inh: -9%; Pf growth 48h: 72%; Shiga inhibitor: active; Pf growth 96h: inconclusive

What do the screens show for `Cc1ccc(OCCOCCn2cnc3ccccc3c2=O)cc1C`?
Cycloheximide cs: -3; NS1 inh: -1%; Pf growth 48h: 7%; Shiga inhibitor: -2; Pf growth 96h: 19%

How did CSc1nnc(-c2cccs2)n1-c1ccccc1 do in these assays?
Cycloheximide cs: -2; NS1 inh: 1%[9.22 µM]; Sm TGR inh: 2%; Pf growth 48h: -4%; Shiga inhibitor: -10

What do the screens show for `CC(=O)c1cnc2nc(C(F)(F)F)nn2c1C`?
Cycloheximide cs: -3; NS1 inh: inconclusive; Sm TGR inh: -6%; Pf growth 48h: 0%; Shiga inhibitor: -12; Pf growth 96h: 4%

Results for Cc1ccc(OCC(=O)OCC(=O)NC2CC2)cc1C ?
Sm TGR inh: -1%; Pf growth 48h: 30%; Pf growth 96h: 8%

What do the screens show for `O=C(c1cccc(Cl)c1)C1CCCN(C(=O)c2ccoc2)C1` (stereo unspecified)?
Cycloheximide cs: -2; NS1 inh: -2%; Sm TGR inh: -14%; Pf growth 48h: -8%; Shiga inhibitor: -4; Pf growth 96h: 10µM*

Results for Cc1ccc(NCc2cc3cc4c(cc3n(CC(=O)Nc3ccc(C)cc3)c2=O)OCCO4)cc1 ?
Cycloheximide cs: 6; Sm TGR inh: 45µM*; Shiga inhibitor: -13

How did Cc1cc(S(=O)(=O)C(CNC(=O)c2ccc(OC(C)C)cc2)c2cccs2)ccc1F (stereo unspecified) do in these assays?
Sm TGR inh: -11%

Results for Cc1cccc(Cn2c(C)nc3c(N)c(C)c(C)cc32)c1 ?
Cycloheximide cs: -3; Sm TGR inh: -1%; Pf growth 48h: 10µM*; Shiga inhibitor: -12; Pf growth 96h: inconclusive

How did CN(C)c1ccc(NC(=O)CCn2c(=S)oc3ccccc32)cc1 do in these assays?
Cycloheximide cs: 55*; Sm TGR inh: -9%; Pf growth 48h: 193%; Shiga inhibitor: 95*; Pf growth 96h: 2%

Results for O=C(Cn1c(=O)n(-c2ccccc2)c(=O)c2c3c(sc21)CCCC3)Nc1ccccc1 ?
Sm TGR inh: 2%

Results for CCOC(=O)c1[nH]nc2c1C(=O)N(CC)C2=O ?
Cycloheximide cs: 1; NS1 inh: -6%; Sm TGR inh: 11%; Pf growth 48h: 20%; Shiga inhibitor: -7; Pf growth 96h: 71%

How did COc1cc(OC)cc(C(=O)Nc2ccccc2S(=O)(=O)N2CCCC2OC(C)=O)c1 (stereo unspecified) do in these assays?
Cycloheximide cs: -2; NS1 inh: 1%; Sm TGR inh: 11%; Pf growth 48h: 11%; Shiga inhibitor: 25; Pf growth 96h: 34%

How did O=C(NCc1c(F)cccc1F)c1cc(COc2c(F)cccc2F)on1 do in these assays?
Cycloheximide cs: 26*; NS1 inh: 2%; Sm TGR inh: -8%; Pf growth 48h: 30%; Shiga inhibitor: 97*; Pf growth 96h: inconclusive

Results for CCN(CC)c1ccc(/C=N/N(c2ccccc2)c2ccccc2)c(O)c1 ?
Cycloheximide cs: -1; NS1 inh: 17%; Sm TGR inh: 0%; Pf growth 48h: inconclusive; Shiga inhibitor: -5; Pf growth 96h: 7.4µM*

Results for CC(=O)N1CCc2cc(Br)cc(S(=O)(=O)NCCc3ccc(Cl)cc3)c21 ?
Sm TGR inh: 2%

What do the screens show for `O=C(CSc1nc(-c2ccc(F)cc2)[nH]c1-c1ccccc1)Nc1ccccc1`?
Sm TGR inh: 8%

Results for CC(C)c1ccc2oc(-c3ccc(Cl)c(NC(=O)Cc4ccccc4)c3)nc2c1 ?
Sm TGR inh: -3%

Results for O=C(CNC(=O)c1[nH]cnc1C(=O)N[C@@H](Cc1ccccc1)C(=O)OCc1ccccc1)OCc1ccccc1 ?
Cycloheximide cs: 5; NS1 inh: inconclusive; Sm TGR inh: -17%; Pf growth 48h: 10%; Shiga inhibitor: -8; Pf growth 96h: 2%

What do the screens show for `C/C(=N\NC(=O)c1cc(-c2cccc(OC(C)C)c2)nc2ccccc12)c1cccnc1`?
Cycloheximide cs: 32; NS1 inh: 13%; Sm TGR inh: 2%; Pf growth 48h: inconclusive; Shiga inhibitor: 32; Pf growth 96h: 13µM*
